# From PubChem BioAssay
# KB-V1 cytotox: KB-V1 MDR subline cytotoxicity; 400,000 compounds, 3.4% hits; AID 1347076; KB-V1 MDR cells viability, CellTiter-Glo, 72 h; Potency, µM (titrated, usually from 46.1 µM), most hits filed as cytotoxic; further: potency means the concentration at half of the fitted maximal effect; on the % scale 0 is the no-effect control and ±100 the full control effect; nearly all actives have a fitted effect of over 60% in size
#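 Potencies derive from concentration-effect curves fitted to normalized luminescence (CellTiter-Glo) of KB-V1 cells treated for 72 h at 37 degrees C in phenol-red-free DMEM containing 10% FBS.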
# MCF10A rerep: induces DNA re-replication in MCF 10a normal breast cells; MCF 10A DNA re-replication, Hoechst nuclear intensity, 48 h; Potency, µM (highest dose often 46.1 µM), without a hit: at the highest dose activity, positive = re-replication, actives largely listed as activators; AID 624296; 350,000 compounds, 2.9% hits; further: potency means the concentration at half of the fitted maximal effect; % of control where 0% means no effect; nearly all actives have a fitted effect of over 50% in size
# ASM inhibitor: human S-ASM enzyme inhibition; P17405; placental ASM, HMU-PC fluorogenic substrate, 60 min; 340,000 compounds, 0.006% hits; Potency, µM (titrated, usually from 57.5 µM), for the others: top-dose activity change, negative = inhibition, hits mostly inhibitors; further: potency means the concentration at half of the fitted maximal effect
# Target sequence (P17405 47-631 limits assumed): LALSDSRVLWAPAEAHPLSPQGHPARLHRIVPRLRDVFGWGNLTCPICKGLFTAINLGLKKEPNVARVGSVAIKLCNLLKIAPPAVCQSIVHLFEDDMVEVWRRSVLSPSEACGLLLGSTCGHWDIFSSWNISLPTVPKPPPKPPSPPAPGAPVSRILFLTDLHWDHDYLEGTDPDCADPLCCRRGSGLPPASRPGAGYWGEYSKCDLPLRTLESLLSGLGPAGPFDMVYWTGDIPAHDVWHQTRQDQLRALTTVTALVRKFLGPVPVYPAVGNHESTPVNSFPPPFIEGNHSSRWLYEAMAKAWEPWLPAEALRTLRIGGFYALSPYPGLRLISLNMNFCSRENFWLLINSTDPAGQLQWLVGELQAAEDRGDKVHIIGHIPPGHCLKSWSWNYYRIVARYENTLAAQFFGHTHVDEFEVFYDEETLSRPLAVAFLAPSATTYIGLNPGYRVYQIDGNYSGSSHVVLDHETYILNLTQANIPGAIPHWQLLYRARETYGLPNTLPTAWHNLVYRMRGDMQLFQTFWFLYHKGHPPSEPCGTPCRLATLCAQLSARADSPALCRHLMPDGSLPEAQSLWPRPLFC
#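 Human placenta-derived ASM enzyme was preincubated with compound for 10 minutes at room temperature, then given fluorogenic substrate HMU-PC0 (9 uM final) for 60 minutes at 37 °C; a pH 10 stop preceded fluorescence reading at Ex 386/Em 447 nm.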
# SW480 rereplic: inducers of DNA re-replication in SW480 colon cancer cells | Potency, µM (series often up to 46.1 µM), for inactives: at the highest dose re-replication activation, usual class: activators | SW480 DNA re-replication, Hoechst DNA content imaging, 48 h | 340,000 compounds, 1.8% hits; further: potency means the concentration at half of the fitted maximal effect; % of control where 0% means no effect; nearly all actives have a fitted effect of over 55% in size
#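 DNA re-replication was detected as more nuclei of elevated Hoechst intensity after 48 hr exposure to compound (23 nL pinned per well of 250 cells).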
# Giardia kill: kills Giardia lamblia. Giardia lamblia trophozoite viability. activity change, % at 7.66 µM, hits read low. 340,000 compounds, 0.15% hits; in the data active means activity change below about -80%; inconclusive means between about -30% and that limit;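 further: parasites exposed to compound for two days anaerobically before the ATP read; on the % scale 0 is the no-effect control and ±100 the full control effect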
#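 Luminescence from cellular ATP indicates surviving trophozoites (100 cells/well) following 48 hrs anaerobic compound treatment at 37 deg C; signal develops 15-30 min at room temperature.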
# KB-3-1 cytotox: kills parental KB-3-1 adenocarcinoma cells; KB-3-1 viability, CellTiter-Glo ATP luminescence, 72 h; 400,000 compounds, 1.4% hits; Potency, µM (top dose mostly 46.1 µM), actives largely listed as cytotoxic; further: potency means the concentration at half of the fitted maximal effect; on the % scale 0 is the no-effect control and ±100 the full control effect; nearly all actives have a fitted effect of over 60% in size
#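 Using CellTiter-Glo luminescence, growth of non-resistant KB-3-1 adenocarcinoma cells is assessed 72 h after pin-tool compound addition at 37 °C. Normalized responses across the concentration series yield fitted curves.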
# The depositor's hits bear a star; i = inactive; ? = inconclusive; · = no result given. Compounds with a hit are over-represented: about 6.9% of the library has one in this group of screens. Unless noted, the call rests on the fitted dose curve; in most records, active means well fitted curve in the direction sought with a large enough effect; inconclusive means small, poorly fitted or top-dose-only effect, or another doubt; inactive means no such curve, though single readings can be large; an effect the other way counts as inactive or inconclusive.
SMILES,KB-V1 cytotox,MCF10A rerep,ASM inhibitor,SW480 rereplic,Giardia kill,KB-3-1 cytotox
COc1ccc2c(c1)O[C@H](c1ccc3c(c1)OCO3)[C@@H](OC(=O)N[C@H]1CCCc3ccccc31)C2=O,i,2%,-2%,5%,-7,i
CCCCn1c(SCC(=O)N2CCCC2)nc2c1c(=O)n(C)c(=O)n2C,9.2µM*,-3%,6%,-2%,6,i
Cc1ccc(N(CN2CCCC2=O)C(=O)c2ccc(C)c(C)c2)cc1,8.2µM*,5%,1%,-8%,5,i
COc1cc(NC(=O)c2ccc(C(=O)Nc3cc(OC)c(Cl)cc3OC)cc2)c(OC)cc1Cl,?,·,·,·,·,i
O=C1c2c(-c3ccc(Br)cc3)noc2CCN1Cc1cn(C2CCCC2)nn1,21µM*,·,·,·,·,?
COc1ccccc1-c1cc(C(F)(F)F)nc(S(=O)(=O)CCCC(=O)N2CCOCC2)n1,?,3.3µM*,13%,?,-10,16µM*
Cn1ccsc1=NC(=O)c1ccc([N+](=O)[O-])o1,?,7.3µM*,-1%,9.2µM*,-93*,?
CCCCCCCCCCCCCCCC[N+](C)(C)CC,i,?,-1%,?,-4,?
CCCn1nc(C(=O)NNC(=O)c2ccc(OC(F)F)cc2)c2ccccc2c1=O,i,-9%,-4%,-7%,5,i
O=C(CN1C(=O)C2CC=CCC2C1=O)OCC(=O)c1ccc(Cl)c([N+](=O)[O-])c1 (centres undefined),?,23µM*,-2%,?,-6,i
Cc1cc(C)c2c(c1)cc(C)c1nnc(SCC(=O)N3CCCc4ccccc43)n12,?,13%,1%,2%,-19,i
CCn1nc(NC(=O)c2ccncc2)c2cc3cc(C)ccc3nc21,i,8.2µM*,27%,?,-2,i
Cc1c(C(=O)NCCS(=O)(=O)N2CCN(c3ccccc3F)CC2)cccc1[N+](=O)[O-],?,?,0%,?,10,23µM*
COc1ccc(-c2ccc3ncnc(NCc4ccc(C)o4)c3c2)cc1OC,?,·,·,·,·,i
COc1ccc(C)cc1NC(=O)c1ccc(=O)n(Cc2ccccc2)c1,i,·,·,·,·,i
COc1c(C(=O)Nc2ccc(Br)cn2)ccc2ccccc12,i,6%,-2%,1%,18,i
CC(=O)c1cccc(NC(=O)CSc2nc(N3CCCCC3)nc(N3CCCCC3)n2)c1,i,5%,2%,2.2µM*,36,i
COc1ccc(CCNC(=O)c2cnn(-c3ccc(F)cc3)c2C2CCN(C(=O)OC(C)(C)C)CC2)cc1OC,i,·,·,·,·,i
O=C(c1ccco1)N1CCN(/C=C2\Nc3ccccc3C(=O)N2c2ccc(F)cc2)CC1,·,·,·,·,13,·
O=C(O)c1ccc(/C=C/c2nc3ccccc3c(=O)[nH]2)cc1,i,7%,2%,?,-19,i
C=CCc1c(C)nc(C)nc1N/N=C/c1ccccc1O,7.3µM*,19%,197%,12µM*,1,i
C/C(=N\NC(=O)c1cccnc1)c1cc(C)oc1C,i,7%,-3%,21µM*,14,i
Cc1ccc(/C=N/Nc2nc3ccccc3[nH]2)s1,15µM*,?,16%,?,26,i
FC(F)(F)c1cc(Cl)c2nc(-c3ccc(Cl)cc3)c(Cc3ccsc3)n2c1,i,·,·,·,·,12µM*
COc1cc(NC(=O)c2nccnc2N)cc(C(=O)Nc2cccc(C(F)(F)F)c2)c1,i,4%,110%,-2%,3,i
Cc1ccc(S(=O)(=O)Cc2sc3ccccc3[n+]2C)cc1,21µM*,24%,0%,-3%,8,i
